Measurements taken from PubChem BioAssay (Tox21).
Where “and” joins values, the source holds several entries; their conditions need not be identical. Equal values may be shown once. Records with an inconclusive call do not appear. Where a call stands in place of a potency, no number is given. Where a structure was tested more than once in an assay, its records may differ in their call. Calls of active or inactive are those of the source. Unless noted, calls follow the shape of the dose curve; as a rule, active = well fitted curve in the direction sought with a large enough effect in the repeat runs; inconclusive = weak or mixed curves; inactive = no such curve, though single readings can be large; an effect the other way counts as inactive or inconclusive.

Legend:
[1] = qHTS assay to identify small molecule antagonists of the glucocorticoid receptor (GR) signaling pathway - cell viability counter screen (AID 720693); also: nearly all actives have a fitted effect of over 55% in size; also: potency is read from the fitted curve at half-maximal effect
[2] = qHTS assay for identifying genotoxic compounds that show differential cytotoxicity against isogenic chicken DT40 cell lines with known DNA damage response pathways - wild type cell line (AID 743012); also: nearly all actives have a fitted effect of over 60% in size; also: potency is read from the fitted curve at half-maximal effect
In short: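 CellTiter-Glo luminescence readout of viability in wild type DT40 cells after 40 h compound exposure at 37 C/5% CO2; 300 cells/well; reagent incubated 30 min at room temperature before reading.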

[3] = qHTS assay for identifying genotoxic compounds that show differential cytotoxicity against isogenic chicken DT40 cell lines with known DNA damage response pathways - Rev3 mutant cell line (AID 743014); also: nearly all actives have a fitted effect of over 55% in size; also: potency is read from the fitted curve at half-maximal effect
[4] = qHTS assay for identifying genotoxic compounds that show differential cytotoxicity against isogenic chicken DT40 cell lines with known DNA damage response pathways - Rad54/Ku70 mutant cell line (AID 743015); also: nearly all actives have a fitted effect of over 60% in size; also: potency is read from the fitted curve at half-maximal effect
[5] = qHTS assay to identify small molecule antagonists of the androgen receptor (AR) signaling pathway - cell viability counter screen (AID 743033; also: nearly all actives have a fitted effect of over 45% in size; also: potency is read from the fitted curve at half-maximal effect)
[6] = qHTS assay to identify small molecule antagonists of the androgen receptor (AR) signaling pathway using the MDA cell line - cell viability counter screen (AID 743041; also: nearly all actives have a fitted effect of over 45% in size; also: potency is read from the fitted curve at half-maximal effect)
In short: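 Using the breast carcinoma line MDA-kb2 AR-luc, test chemicals were co-incubated with R1881 for 16 h; CellTiter-Fluor reagent, added at 15.5 h, provided a fluorescence measure of live cells.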

[7] = molecular target: Androgen receptor (Homo sapiens) (UniProt P10275); assay: qHTS assay to identify small molecule agonists of the androgen receptor (AR) signaling pathway using the MDA cell line (AID 743040; also: nearly all actives have a fitted effect of over 20% in size)
Sequence of Androgen receptor (Homo sapiens) (P10275 whole entry, looked up): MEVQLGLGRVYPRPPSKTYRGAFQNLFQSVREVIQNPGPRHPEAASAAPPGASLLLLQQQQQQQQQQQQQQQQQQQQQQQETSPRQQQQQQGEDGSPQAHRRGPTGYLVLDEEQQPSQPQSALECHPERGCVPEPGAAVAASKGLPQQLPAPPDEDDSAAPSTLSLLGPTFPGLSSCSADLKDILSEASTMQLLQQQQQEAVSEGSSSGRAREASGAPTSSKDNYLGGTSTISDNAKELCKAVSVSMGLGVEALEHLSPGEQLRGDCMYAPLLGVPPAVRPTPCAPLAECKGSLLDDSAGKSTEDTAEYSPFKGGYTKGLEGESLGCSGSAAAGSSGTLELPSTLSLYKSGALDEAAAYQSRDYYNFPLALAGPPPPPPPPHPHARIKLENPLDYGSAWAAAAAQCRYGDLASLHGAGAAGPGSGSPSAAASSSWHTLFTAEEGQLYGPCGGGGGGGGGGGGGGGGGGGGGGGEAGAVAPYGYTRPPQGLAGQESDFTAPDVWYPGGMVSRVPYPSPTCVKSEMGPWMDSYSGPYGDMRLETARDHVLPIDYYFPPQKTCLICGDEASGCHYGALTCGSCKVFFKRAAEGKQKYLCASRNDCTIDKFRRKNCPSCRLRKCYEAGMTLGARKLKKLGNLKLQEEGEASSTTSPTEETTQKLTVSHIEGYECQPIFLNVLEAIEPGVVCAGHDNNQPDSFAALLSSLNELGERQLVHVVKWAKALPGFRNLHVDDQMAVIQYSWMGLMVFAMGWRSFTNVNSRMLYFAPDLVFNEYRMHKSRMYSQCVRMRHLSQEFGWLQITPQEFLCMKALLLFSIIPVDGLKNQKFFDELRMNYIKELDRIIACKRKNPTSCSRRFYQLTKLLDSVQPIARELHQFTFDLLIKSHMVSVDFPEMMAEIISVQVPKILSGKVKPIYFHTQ
In short: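 Stable MMTV-luciferase reporter in MDA-kb2 cells; note the promoter carries GR as well as AR response elements. 16 h compound treatment, 37C, 0% CO2; ONE-Glo luminescence endpoint.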

[8] = molecular target: Androgen receptor (Homo sapiens) (UniProt P10275); assay: qHTS assay to identify small molecule antagonists of the androgen receptor (AR) signaling pathway using the MDA cell line (AID 743042; also: nearly all actives have a fitted effect of over 55% in size; also: potency is read from the fitted curve at half-maximal effect)
In short: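 Antagonist mode: compounds plus R1881 agonist added to MDA-kb2 AR-luc cells, incubated 16 h at 37C. Luciferase reporter luminescence quantified, with multiplexed CellTiter-Fluor readout for cell viability.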

[9] = molecular target: Androgen receptor (Homo sapiens) (UniProt P10275); assay: qHTS assay to identify small molecule antagonists of the androgen receptor (AR) signaling pathway (AID 743035; active = well fitted inhibition curve with a large enough effect in the signal ratio in the repeat runs, not every such curve was filed as active; the % refers to the signal ratio; also: potency is read from the fitted curve at half-maximal effect)
In short: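 AR-bla HEK293 reporter cells; 4 h settle at 37C/5% CO2; compound + R1881 agonist, 16 h at 37C; LiveBLAzer B/G FRET substrate 2 h RT; fluorescence intensity read. qHTS format.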

[10] = molecular target: Androgen receptor (Homo sapiens) (UniProt P10275); assay: qHTS assay to identify small molecule agonists of the androgen receptor (AR) signaling pathway (AID 743036; active = well fitted activation curve with a large enough effect in the signal ratio in the repeat runs, with a control signal flat, not every such curve was filed as active; the % refers to the signal ratio)
In short: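 Agonist activity was scored by beta-lactamase reporter fluorescence in stably transfected HEK293 cells exposed to compounds for 16 h at 37C and 5% CO2. Substrate loading took 2 h at room temperature.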

SMILES	Potency [1]	Potency [2]	Potency [3]	Potency [4]	Potency [5]	Potency [6]	outcome [7]	Potency [8]	Potency [9]	outcome [10]
Cc1ccc(S(=O)(=O)O)cc1	inactive	inactive	inactive	inactive	inactive	inactive				
CC(=O)Nc1c(I)c(NC(C)=O)c(I)c(C(=O)O)c1I	inactive	inactive	inactive	inactive	inactive	inactive				
C=CCc1ccc(O)c(OC)c1	inactive	inactive	inactive	inactive	inactive	inactive				
Cc1ncc([N+](=O)[O-])n1C	inactive	inactive	inactive	inactive	inactive	inactive				
O=C1NC(=O)C(c2ccccc2)(c2ccccc2)N1	inactive	inactive	inactive	inactive	inactive	inactive				
C1CCC(C(CC2CCCCN2)C2CCCCC2)CC1 (centres undefined)	21.3 µM (active)	2.66 µM (active)	4.73 µM (active)	5.96 µM (active)	23.9 µM (active)	18.8 µM (active)	inactive	13.3 µM (active)		
CCOc1ccc(NC(C)=O)cc1	inactive	inactive	inactive	inactive	inactive	inactive	inactive	inactive	inactive	inactive
CCCCCCc1ccc(O)cc1O	inactive	48.6 µM (active)	54.6 µM (active) and 38.6 µM (active)	21.7 µM (active)	inactive	inactive	inactive	inactive	inactive and 43.8 µM (active) and 43.6 µM (active)	inactive
COc1ccc2c(c1)c(CC(=O)O)c(C)n2C(=O)c1ccc(Cl)cc1	inactive	inactive	inactive	inactive	inactive	inactive	inactive	inactive		
Nc1c2c(nc3ccccc13)CCCC2	inactive	inactive and 27.3 µM (active)	inactive and 27.3 µM (active)	inactive and 19.3 µM (active)	inactive	inactive				
CC(=O)C(=O)O	inactive	inactive	inactive	inactive	inactive	inactive				
Cc1ncc([N+](=O)[O-])n1CCO	inactive	inactive	inactive	inactive and 61.1 µM (active)	inactive	inactive				
O=C(O)c1ccccc1	inactive	inactive	inactive	inactive	inactive	inactive				
Oc1ccccc1	inactive	inactive	inactive	inactive	inactive	inactive				
O=C1NS(=O)(=O)c2ccccc21	inactive	inactive	inactive	inactive	inactive	inactive				
CC(O)(P(=O)(O)O)P(=O)(O)O	inactive	inactive	inactive	inactive	inactive	inactive				
C[C@](N)(Cc1ccc(O)c(O)c1)C(=O)O	inactive	inactive	inactive and 61.6 µM (active) and 60.9 µM (active)	inactive and 60.9 µM (active)	inactive	inactive				
NC1CCCCC1	inactive	inactive	54.8 µM (active) and inactive	61.5 µM (active) and inactive	inactive	inactive				
COc1ccc(OC(F)(F)F)cc1CN[C@H]1CCCN[C@H]1c1ccccc1	inactive	15.4 µM (active)	30.6 µM (active)	27.3 µM (active)	49 µM (active)					

SMILES	Potency [1]	Potency [2]	Potency [3]	Potency [4]	Potency [5]	Potency [6]	outcome [7]	Potency [8]	Potency [9]	outcome [10]
CC1(C)O[C@@H]2C[C@H]3[C@@H]4CCC5=CC(=O)C=C[C@]5(C)[C@@]4(F)[C@@H](O)C[C@]3(C)[C@]2(C(=O)CO)O1	inactive	inactive	inactive	inactive	inactive	inactive				
Cn1c(=O)c2c(ncn2C)n(C)c1=O	inactive	inactive	inactive and 49.2 µM (active)	inactive and 49.2 µM (active)						
C/C=C/C=C/C(=O)O	inactive	inactive and 61.1 µM (active)	inactive	inactive and 61.1 µM (active)	inactive	inactive				
CS(=O)(=O)OCCCCOS(C)(=O)=O	inactive	inactive	inactive	inactive	inactive	inactive				
CN1CCc2cccc3c2[C@H]1Cc1ccc(O)c(O)c1-3	inactive	9.44 µM (active) and 15.5 µM (active) and 12.8 µM (active)	11.9 µM (active) and 6.93 µM (active) and 9.09 µM (active)	16.8 µM (active) and 12.3 µM (active) and 8.1 µM (active)	55.5 µM (active)	inactive				
CN[C@H]1CC[C@@H](c2ccc(Cl)c(Cl)c2)c2ccccc21	inactive	5.96 µM (active)	8.41 µM (active)	7.5 µM (active)	23.9 µM (active)					
CCCc1cc(=O)[nH]c(=S)[nH]1	inactive	inactive	inactive and 61.1 µM (active)	inactive and 54.5 µM (active)	inactive	inactive				
CC1(C)S[C@@H]2[C@H](NC(=O)[C@H](N)c3ccccc3)C(=O)N2[C@H]1C(=O)O	inactive	inactive	inactive	inactive	inactive	inactive				
CC(=O)CC(c1ccccc1)c1c(O)c2ccccc2oc1=O (centres undefined)	inactive	inactive	inactive	inactive	inactive	inactive				
Cc1c(C(=O)O)c(O)cc2c1C(=O)c1c(O)c([C@@H]3O[C@H](CO)[C@@H](O)[C@H](O)[C@H]3O)c(O)c(O)c1C2=O	inactive	inactive	inactive and 59.6 µM (active) and 54.5 µM (active)	53.1 µM (active) and 48.6 µM (active)		59.6 µM (active) and 27.3 µM (active)				
CC12CCC(CC1)C(C)(C)O2	inactive	inactive	inactive	inactive	inactive	inactive				
Cc1cc(C)nc(NS(=O)(=O)c2ccc(N)cc2)n1	inactive	inactive	inactive	inactive		inactive				
C=C(C)C(=O)OCC(C)O (centres undefined)	inactive	inactive	inactive	inactive		inactive				
NS(=O)(=O)c1cc2c(cc1Cl)NCNS2(=O)=O	inactive	inactive	inactive	inactive		inactive				
Cc1cn([C@H]2C=C[C@@H](CO)O2)c(=O)[nH]c1=O	inactive	inactive	inactive	inactive		inactive				
O=S1(=O)OC(c2ccc(O)cc2)(c2ccc(O)cc2)c2ccccc21	inactive	inactive	inactive	inactive and 43.3 µM (active)	inactive	48.6 µM (active) and 61.1 µM (active)				
NC(=O)c1cccnc1	inactive	inactive	inactive	inactive		inactive				
NS(=O)(=O)O	inactive	inactive	inactive	inactive		inactive				
C=C1CC[C@H](O)C/C1=C\C=C1/CCC[C@]2(C)[C@@H]([C@H](C)CCCC(C)C)CC[C@@H]12	54.4 µM (active)	11.9 µM (active) and 54 µM (active)	26.6 µM (active) and 24.1 µM (active)	13.3 µM (active) and 15.2 µM (active)	inactive	inactive				
